Paper PMC7862700, “An all-to-all approach to the identification of sequence-specific readers for epigenetic DNA modifications on cytosine”

What was measured:
Test in all cases: DAPPL (digital affinity profiling via proximity ligation, sequencing); 10 mM Tris-HCl pH 7.5, 50 mM NaCl, 1 mM DTT, 4% glycerol, room temperature, 30 min; GST-TFs on glutathione beads, 16-mer random dsDNA library, 0.1% formaldehyde crosslink after washing; high values mean tight binding
Settings in all cases: protein: recombinant; tags: N-terminal GST; dsDNA, one strand shown
ELF4 = ELF4 (Homo sapiens, UniProt Q99607 1-663)
In short: (§1)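 Yeast served to express human transcription factors as GST fusions, which were then captured on glutathione beads and labelled with DNA barcodes. Pooled with a tag-only sample, they were incubated with 200 nmole of a 16-mer random double-stranded DNA library for 30 min at room temperature in Tris/NaCl/DTT/glycerol buffer, washed, crosslinked with 0.1% formaldehyde, ligated by proximity, amplified by PCR and sequenced. Dividing each hexamer's read frequency for a factor by its frequency for the tag-only sample gives the binding signal.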

ELK4 = target: T1, ELK4 (Homo sapiens, UniProt P28324-2 1-405)
T1 sequence: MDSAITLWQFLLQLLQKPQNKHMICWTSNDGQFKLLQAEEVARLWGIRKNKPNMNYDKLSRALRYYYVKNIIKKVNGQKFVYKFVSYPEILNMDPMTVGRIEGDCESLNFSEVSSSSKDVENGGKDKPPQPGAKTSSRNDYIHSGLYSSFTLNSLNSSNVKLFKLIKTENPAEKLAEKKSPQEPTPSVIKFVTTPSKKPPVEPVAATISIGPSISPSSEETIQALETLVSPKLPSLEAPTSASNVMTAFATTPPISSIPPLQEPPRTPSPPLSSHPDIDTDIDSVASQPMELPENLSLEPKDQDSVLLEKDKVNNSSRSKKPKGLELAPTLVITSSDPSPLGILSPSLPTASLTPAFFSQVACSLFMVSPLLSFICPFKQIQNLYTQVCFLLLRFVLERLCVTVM
In short: as §1

ETV2 = target: T2, ETV2 (Homo sapiens, UniProt O00321 1-342)
T2 sequence: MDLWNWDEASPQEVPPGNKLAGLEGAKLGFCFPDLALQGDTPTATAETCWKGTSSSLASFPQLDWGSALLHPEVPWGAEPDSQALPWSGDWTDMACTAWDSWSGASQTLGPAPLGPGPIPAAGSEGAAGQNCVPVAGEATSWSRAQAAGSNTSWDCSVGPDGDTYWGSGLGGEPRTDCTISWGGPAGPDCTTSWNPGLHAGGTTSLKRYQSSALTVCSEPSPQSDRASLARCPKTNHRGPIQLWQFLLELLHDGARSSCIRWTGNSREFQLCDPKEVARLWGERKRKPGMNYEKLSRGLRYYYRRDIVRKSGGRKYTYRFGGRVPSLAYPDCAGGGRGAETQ
In short: as §1

ELF3 = target: T3, ELF3 (Homo sapiens, UniProt P78545 1-371)
T3 sequence: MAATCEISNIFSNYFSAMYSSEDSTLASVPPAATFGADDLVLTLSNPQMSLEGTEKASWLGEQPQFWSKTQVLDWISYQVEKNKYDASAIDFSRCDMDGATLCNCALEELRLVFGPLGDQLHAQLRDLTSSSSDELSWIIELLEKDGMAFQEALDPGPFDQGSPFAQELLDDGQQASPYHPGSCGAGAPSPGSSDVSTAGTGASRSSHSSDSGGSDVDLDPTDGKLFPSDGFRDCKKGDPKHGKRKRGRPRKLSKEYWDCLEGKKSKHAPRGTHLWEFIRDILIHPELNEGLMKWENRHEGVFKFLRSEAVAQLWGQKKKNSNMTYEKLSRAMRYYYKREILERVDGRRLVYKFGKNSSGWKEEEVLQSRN
In short: as §1

ETV1 = ETV1 (Homo sapiens, UniProt P50549 1-477)
In short: as §1

ERF = target: T4, ERF (Homo sapiens, UniProt P50548 1-548)
T4 sequence: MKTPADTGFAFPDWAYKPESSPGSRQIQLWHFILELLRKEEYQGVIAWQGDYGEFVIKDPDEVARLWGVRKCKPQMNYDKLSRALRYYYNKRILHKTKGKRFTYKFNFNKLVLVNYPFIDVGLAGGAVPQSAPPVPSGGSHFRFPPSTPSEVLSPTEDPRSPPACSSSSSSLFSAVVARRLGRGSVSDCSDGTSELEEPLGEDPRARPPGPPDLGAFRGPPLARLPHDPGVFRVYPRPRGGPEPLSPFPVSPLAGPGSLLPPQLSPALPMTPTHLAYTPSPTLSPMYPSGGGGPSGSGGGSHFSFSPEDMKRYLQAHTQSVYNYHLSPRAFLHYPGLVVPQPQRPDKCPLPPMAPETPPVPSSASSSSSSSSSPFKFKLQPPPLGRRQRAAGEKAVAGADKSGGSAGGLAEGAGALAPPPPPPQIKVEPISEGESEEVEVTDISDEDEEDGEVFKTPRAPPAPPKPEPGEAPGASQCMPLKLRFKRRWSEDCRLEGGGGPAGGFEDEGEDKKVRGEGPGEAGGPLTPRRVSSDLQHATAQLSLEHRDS
In short: as §1

ETV3L = target: T5, ETV3L (Homo sapiens, UniProt Q6ZN32 1-361)
T5 sequence: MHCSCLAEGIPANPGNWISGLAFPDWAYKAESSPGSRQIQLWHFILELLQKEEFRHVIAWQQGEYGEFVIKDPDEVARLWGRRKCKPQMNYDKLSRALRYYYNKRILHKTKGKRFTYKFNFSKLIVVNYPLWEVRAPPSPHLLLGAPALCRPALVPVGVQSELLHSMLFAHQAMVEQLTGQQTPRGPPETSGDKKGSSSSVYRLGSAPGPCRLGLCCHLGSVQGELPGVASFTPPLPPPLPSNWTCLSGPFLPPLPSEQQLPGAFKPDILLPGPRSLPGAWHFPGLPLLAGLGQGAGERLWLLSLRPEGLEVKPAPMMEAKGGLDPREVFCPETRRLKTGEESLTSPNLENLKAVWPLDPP
In short: as §1

ETV7 = target: T6, ETV7 (Homo sapiens, UniProt Q9Y603 1-341)
T6 sequence: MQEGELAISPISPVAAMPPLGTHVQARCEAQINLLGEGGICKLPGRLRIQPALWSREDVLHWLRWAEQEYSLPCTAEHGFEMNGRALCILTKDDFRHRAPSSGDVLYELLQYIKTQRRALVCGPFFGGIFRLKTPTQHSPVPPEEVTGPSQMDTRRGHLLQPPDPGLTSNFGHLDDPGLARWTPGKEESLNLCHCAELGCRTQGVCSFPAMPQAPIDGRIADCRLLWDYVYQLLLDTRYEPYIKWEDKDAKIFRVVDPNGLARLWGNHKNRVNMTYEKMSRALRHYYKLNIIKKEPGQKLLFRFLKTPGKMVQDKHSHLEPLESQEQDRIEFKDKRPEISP
In short: as §1

ETV3 = target: T7, ETV3 (Homo sapiens, UniProt P41162-2 1-143)
T7 sequence: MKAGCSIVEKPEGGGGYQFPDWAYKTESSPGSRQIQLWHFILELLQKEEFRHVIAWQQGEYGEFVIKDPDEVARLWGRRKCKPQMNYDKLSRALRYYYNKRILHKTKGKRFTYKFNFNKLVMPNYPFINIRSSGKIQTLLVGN
In short: as §1

ETV6 = ETV6 (Homo sapiens, UniProt P41212 1-452)
In short: as §1

Chain of ETV6 (P41212 whole entry): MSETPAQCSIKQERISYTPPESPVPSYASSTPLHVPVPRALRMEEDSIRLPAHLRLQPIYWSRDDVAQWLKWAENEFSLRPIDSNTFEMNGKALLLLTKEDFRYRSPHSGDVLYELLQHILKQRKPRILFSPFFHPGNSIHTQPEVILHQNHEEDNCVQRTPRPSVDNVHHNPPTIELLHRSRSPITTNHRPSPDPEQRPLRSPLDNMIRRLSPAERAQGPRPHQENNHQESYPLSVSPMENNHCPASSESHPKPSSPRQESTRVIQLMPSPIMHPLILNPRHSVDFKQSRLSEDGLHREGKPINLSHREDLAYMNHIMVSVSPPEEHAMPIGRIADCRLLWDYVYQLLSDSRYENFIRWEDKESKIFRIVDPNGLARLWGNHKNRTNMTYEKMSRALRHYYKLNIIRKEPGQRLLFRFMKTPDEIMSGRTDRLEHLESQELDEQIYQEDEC
Chain of ETV1 (P50549 whole entry): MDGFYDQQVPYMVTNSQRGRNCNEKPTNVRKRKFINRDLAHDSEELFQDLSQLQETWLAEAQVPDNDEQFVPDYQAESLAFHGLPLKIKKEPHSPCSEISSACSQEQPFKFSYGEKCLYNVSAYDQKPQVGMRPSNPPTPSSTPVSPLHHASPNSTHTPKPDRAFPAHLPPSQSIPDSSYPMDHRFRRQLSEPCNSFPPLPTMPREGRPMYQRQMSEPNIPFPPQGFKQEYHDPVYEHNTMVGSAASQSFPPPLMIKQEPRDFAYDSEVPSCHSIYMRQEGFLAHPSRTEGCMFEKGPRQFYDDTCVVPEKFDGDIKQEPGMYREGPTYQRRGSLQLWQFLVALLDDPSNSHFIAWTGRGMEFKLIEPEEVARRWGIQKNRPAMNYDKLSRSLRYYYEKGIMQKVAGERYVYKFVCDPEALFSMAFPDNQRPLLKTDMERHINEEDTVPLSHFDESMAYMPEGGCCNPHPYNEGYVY
Chain of ELF4 (Q99607 whole entry, the tested form may be a part): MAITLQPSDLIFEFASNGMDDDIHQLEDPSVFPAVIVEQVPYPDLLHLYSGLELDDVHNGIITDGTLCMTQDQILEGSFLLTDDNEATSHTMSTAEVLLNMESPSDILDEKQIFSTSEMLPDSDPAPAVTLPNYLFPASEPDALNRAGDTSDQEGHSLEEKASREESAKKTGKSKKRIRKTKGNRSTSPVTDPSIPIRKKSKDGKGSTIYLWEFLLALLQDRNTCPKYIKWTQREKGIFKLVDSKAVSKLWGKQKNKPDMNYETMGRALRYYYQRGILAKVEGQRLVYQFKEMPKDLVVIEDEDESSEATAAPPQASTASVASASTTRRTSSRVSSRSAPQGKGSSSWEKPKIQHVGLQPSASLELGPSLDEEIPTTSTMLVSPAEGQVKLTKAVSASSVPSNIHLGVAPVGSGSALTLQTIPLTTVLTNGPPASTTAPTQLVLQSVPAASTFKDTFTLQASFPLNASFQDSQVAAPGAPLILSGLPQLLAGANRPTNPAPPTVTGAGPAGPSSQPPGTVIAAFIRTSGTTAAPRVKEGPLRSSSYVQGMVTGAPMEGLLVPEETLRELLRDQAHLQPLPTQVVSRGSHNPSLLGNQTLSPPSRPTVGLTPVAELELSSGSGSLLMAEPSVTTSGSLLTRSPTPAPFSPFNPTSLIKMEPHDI

TACAGC
binding signal (ELF4): 1.13 fold enrichment (6-mer frequency, TF over GST control) | binding signal (ELK4): 1.02 fold enrichment (6-mer frequency, TF over GST control) | binding signal (ETV2): 1.12 fold enrichment (6-mer frequency, TF over GST control) | binding signal (ELF3): 1.16 fold enrichment (6-mer frequency, TF over GST control) | binding signal (ETV1): 1.03 fold enrichment (6-mer frequency, TF over GST control) | binding signal (ERF): 1.16 fold enrichment (6-mer frequency, TF over GST control) | binding signal (ETV3L): 1.08 fold enrichment (6-mer frequency, TF over GST control) | binding signal (ETV7): 1.09 fold enrichment (6-mer frequency, TF over GST control) | binding signal (ETV3): 1.02 fold enrichment (6-mer frequency, TF over GST control) | binding signal (ETV6): 1.1 fold enrichment (6-mer frequency, TF over GST control)
